The record followed here is PubChem BioAssay AID890 (National Center for Advancing Translational Sciences (NCATS), 2007).

Calls of active or inactive are those of the source. Entries that show only a call come without a potency. Calls follow the shape of the dose curve; as a rule, active = well fitted activation curve with a large enough effect; inactive = flat fitted curve, though single readings scatter.

This assay in a line: Confirmation Concentration-Response Assay for Epigenetic Modulators. Particulars: murine C127i cells, silenced GFP reporter derepression, imaging; series mostly up to 46 µM. The text has this:
NIH Molecular Libraries Screening Centers Network [MLSCN] NIH Chemical Genomics Center [NCGC] MLSCN Grant: 1 X01 MH079860-01 Assay Provider: Elisabeth D. Martinez, University of Texas SW Medical Center NCGC Assay Overview: The Locus Derepression assay detects the derepression of a GFP reporter that is stably integrated in a region of the genome of murine c127i mammary cells that is presumably silenced. GFP transcription in this construct is controlled by a CMV promoter, which normally is strong and constitutively active. However, this line was selected for lack of constitutive expression of the GFP protein. GFP production can be induced by incubating the cells with histone deacetylase or DNA methyltransferase inhibitors. Compounds that cause derepression of the locus to express GFP are identified by enumerating GFP positive cells using a laser-scanning microplate cytometer.
NCGC Assay Protocol Summary: Two hundred and fifty cells in 5 uL per well were dispensed into black, clear-bottom 1536-well plates. Twenty-three nL compound was transferred to the assay plate and cells were incubated 30 hours at 37 C. Medium was removed, cells were washed two times with PBS, and GFP-positive cells were enumerated as fluorescent objects between the sizes of 20 to 120 um width and depth using a laser-scanning microplate imager (Acumen Explorer Ex3, TTP Labtech) Keywords: NIH Roadmap, MLSCN, MLI, MLSMR, qHTS, NCGC, qHTS, HDAC, DNMT, HAT, DNA methyltransferases, histone acetyl transferases, histone deacetylases
For the molecule `Cc1cc(C)n(-c2nc(NC(C)C)nc(NC(C)(C)C)n2)n1`, the Potency result was “inactive”. As for `COC(=O)c1cccc(NC(c2ccccn2)c2ccc3cccnc3c2O)c1` (centres undefined), the entry is “inactive”. In the case of `CC(C)C(=O)NC(c1cccs1)c1cc(Cl)c2cccnc2c1O` (centres undefined), the Potency entry is “inactive”. In the case of `CCOCc1ccc(O)c2ncccc12`, the Potency is 4.97 µM (active).
